Source: PubChem BioAssay
The sample as a whole holds a higher share of hits than the screen did.
ERK EGF block: blocks ERK signaling stimulated by EGF. AID 1454. HEK293-V1b, EGF-stimulated phospho-ERK AlphaScreen. Potency, µM (top dose mostly 11.5 µM), inactives show at the highest dose activity change, negative = inhibition, most hits filed as inhibitors. 0.41% of 130,000 active; active = well fitted inhibition curve with a large enough effect;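 note: plate controls were stimulated vehicle wells for no effect and unstimulated vehicle basal for full effect; nearly all actives have a fitted effect of over 55% in size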
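Phospho-ERK1/2 measured by AlphaScreen (SureFire) after 5 min 25 nM EGF stimulation of V1b-expressing HEK293 cells preincubated 30 min at 37C with titrated compounds; data scaled to DMSO and EGF controls, Hill-fitted AC50.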
Numbers without * were called inactive; [ ] = another dose, or the depositor's remark. Potency is the fitted concentration of half-maximal effect.

SMILES	ERK EGF block
Nc1nc(SCC(=O)Nc2ccccc2)nc2nc3c(cc12)CCCC3	2%
C=CC[n+]1ccc2ccccc2c1C	5%
C=CCOc1ccc(/C=C2\SC(=S)N(C(C(=O)O)c3ccccc3)C2=O)cc1 (stereo not given)	0%[57.5 µM]
Cc1ccc(Nc2nc(N)c([N+](=O)[O-])c(NCc3ccco3)n2)cc1C	-2%
CN(C)c1ccc(/C=C/c2ccc3c4ccccc4ccc3[n+]2-c2ccccc2)cc1	25µM*
NNS(=O)(=O)c1ccc(N2CCCC2=O)c([N+](=O)[O-])c1	8%
N=c1n(CCN2CCCCC2)c2ccccc2n1CC(=O)c1ccc(Cl)c(Cl)c1	28µM*
COc1cc(NC(=O)c2ccc([N+](=O)[O-])o2)ccc1NC(=O)c1cccs1	3%
O=C(CCNC(=O)c1ccccc1Cl)Nc1cc(C(F)(F)F)ccc1Cl	0%
COc1ccccc1/C=C/C=N\N1CCN(Cc2ccccc2Cl)CC1	18µM*
O=C(NCc1cccnc1)c1ccc(COc2ccc(Cl)cc2Cl)o1	-5%
CCOC(=O)N1CCC(N2Cc3cccc(C(=O)NCc4ccc(OC)cc4)c3C2=O)CC1	-1%
COc1cccc(CNC(=S)Nc2cc(C)cc(C)c2)c1	-3%
CCOC(=O)C(=O)c1c(C)cc2ccccn12	-6%
COc1ccc(NC(=O)c2ccccc2S(=O)c2ccccc2C#N)cc1 (stereo not given)	-14%
Cc1ccccc1Nc1nc(NCc2ccco2)c2ccccc2n1	-2%
CC1(C)CC[C@]2(C(=O)O)CC[C@]3(C)C(=CC[C@@H]4[C@@]5(C)CC[C@H](O)C(C)(C)[C@@H]5CC[C@]43C)[C@@H]2C1	7%[57.5 µM]
Cc1ccccc1NC(=S)NCC1CCC(CNC(=S)Nc2ccccc2C)CC1 (stereo not given)	7%[57.5 µM]
Cc1cc(C(=O)CN2C(=O)NC3(CCCCC3C)C2=O)c(C)n1Cc1cccs1 (stereo not given)	3%
Cc1ccc2c(c1)C(=O)c1c(C(=O)O)cccc1-2	3%
Cc1ccc2c(Cl)cc(Cl)c(OCC(=O)N3CCCC3)c2n1	6%
CCCCCc1cc(=O)oc2c(C(CCN3CCCC(C)C3)c3cc(OC)c(OC)c(OC)c3)c(OC)cc(OC)c12 (stereo not given)	40µM*
CCN1/C(=C/c2cc[n+](C)cc2)C=Cc2cc(C)ccc21	16µM*
CSC(=CC(=O)c1ccc(F)cc1)SC	1%[57.5 µM]
CC1=NN(c2ccccc2)C(=O)C1c1ccccc1 (stereo not given)	-10%
SMILES	ERK EGF block
NC(=O)COC(=O)c1cccc2c1-c1ccccc1C2=O	-9%
CN1C(=S)SC(/[N+]([O-])=C/c2ccc(Cl)cc2)C1(C)C (stereo not given)	18%[57.5 µM]
COc1ccc(-c2nc3ccccc3n2OCC(=O)O)cc1	-1%
COc1ccc(-c2[nH]ncc2-c2csc(C)n2)c(O)c1	-5%
O=C(N/N=C/c1ccccc1C(=O)O)c1ccc(COc2cccc3cccnc23)cc1	0%
c1ccc(-n2nnnc2Sc2ncnc3sc4c(c23)CCCC4)cc1	0%
Cc1ccc(O)c(C(=O)c2cc(C#N)c3nc4ccccc4n3c2)c1	32µM*
COc1ccc2[nH]cc(CCn3ccc(O)c(C/C=C/c4ccccc4)c3=O)c2c1	-1%
CC(C)C1/C(=N/O)CC(c2ccccc2)NC1c1ccccc1 (stereo not given)	-11%[57.5 µM]
O=C(CN1CCOCC1)Nc1ccc2c(c1)OCCO2	0%[57.5 µM]
Cc1ccc(C(=O)c2ccccc2C(=O)OCC(=O)NCCc2ccccc2)cc1	8%
O=C(O)c1cc(=O)cc(C(=O)O)[nH]1	2%
Nc1ccc(SC(F)(F)F)cc1	19%
CCN(CC)S(=O)(=O)c1ccc(Cl)c(NC(=O)COC(=O)c2cccn2C)c1	0%
Cc1cc2ccccn2c1C(=O)c1ccc([N+](=O)[O-])o1	18µM*
CCOc1ccc(-n2nnc3c(=O)n(CC(=O)NCc4ccco4)cnc32)cc1	-7%[57.5 µM]
CCOC(=O)N1CN(C(=O)OCC)CN(C(=O)OCC)C1	4%[57.5 µM]
Cc1ccc(C(=O)CN2C(=O)c3ccccc3S2(=O)=O)cc1	-11%[57.5 µM]
COc1ccccc1-c1csc(NC(=O)c2ccc(N3C(=O)CCC3=O)cc2)n1	28µM*
COc1ccccc1N1CCN(/N=C/C=C\c2ccccc2[N+](=O)[O-])CC1	25µM*
Cc1ccc(-c2csc(=Nc3cccnc3)n2CCCN2CCCC2=O)cc1C	-5%
O=C1c2cccc3cccc(c23)C(=O)N1CCN1CCN(C(=S)Nc2ccc(Cl)cc2)CC1	8%
O=C(CCN1CCCCC1)NNC(=S)NC(=O)c1ccc(Br)cc1	0%
O=C(O)c1ccccc1C(=O)Nc1ccc(Br)c(C(F)(F)F)c1	2%[57.5 µM]
CNCc1cc(Br)c(OCC(=O)Nc2ccccc2OC)c(OC)c1	-6%
SMILES	ERK EGF block
COc1cc(/C=N/NC(=O)C2CCN(CC(O)COCc3ccccc3)CC2)cc(OC)c1OC (stereo not given)	0%
O=C(O)c1ccc2cc(-c3ccc(O)c(C45CC6CC(CC(C6)C4)C5)c3)ccc2c1	25µM*
CC(C)OCCCNC(=S)NNC(=O)C(c1ccccc1)c1ccccc1	-20%
O=C(CNc1cc(S(=O)(=O)N2CCCC2)ccc1OCC(F)(F)F)Nc1cc(Cl)cc(Cl)c1	0%
COc1ccc(S(=O)(=O)N2CCOCC2)cc1Br	1%
OCCN1CCN(c2nc(NCc3ccco3)c3ccccc3n2)CC1	2%
Nc1ccc(O)c2c1C(=O)c1ccccc1C2=O	29%
COc1cccc(N2C(=O)C3C(C2=O)C3(c2ccccc2)c2ccccc2)c1 (stereo not given)	-4%[57.5 µM]
COc1ccc(Nc2cc(C(=O)NCc3ccco3)c3ccccc3n2)cc1	12%
CCOc1cc(/C=N/N=C(N)N)ccc1OCc1ccc(Cl)cc1	32µM*
CCOC(=O)Cc1csc(NC(=O)c2ccc(C)cc2)n1	5%
O=C1CC(c2ccc(Br)cc2)NC(c2ccc(Br)cc2)C1c1ccccc1 (stereo not given)	3%
CN(C)C(=O)C12CCC(C)(C(=O)C1Br)C2(C)C (stereo not given)	4%[57.5 µM]
C[C@](N)(Cc1ccc(O)cc1)C(=O)O	15%
O=C(CN1C(=O)/C(=C/c2ccccc2)SC1=S)NNC(=O)c1ccccc1O	14µM*
NNC(=O)CNC(c1ccccc1)c1cc(Br)ccc1N (stereo not given)	-8%[57.5 µM]
O=C(NC(=S)N1CCCCC1)c1cccnc1	-15%[57.5 µM]
COc1ccc(/C=N/NC(=O)c2cccnc2)cc1COc1ccc([N+](=O)[O-])cc1	22µM*
CC(=O)NN1C(=O)c2ccccc2NC1c1ccco1 (stereo not given)	-1%
COC(CNC(=O)C(C)n1nc(C)c2ccccc21)OC (stereo not given)	3%
Cc1nn(CC(=O)NCc2cc3ccccc3[nH]2)c(C)c1[N+](=O)[O-]	14µM*
Cc1ccc(NC(=O)CSc2n[nH]c(C)c2[N+](=O)[O-])cc1	4%
COc1c2ccoc2c(OC[C@@H](O)C(C)(C)OC)c2oc(=O)ccc12	3%
Cc1nc2cc(C)c(C)cc2s1	-20%[57.5 µM]
O=C(CN1CCSC1=NCc1ccccc1)c1ccc(Cl)c(Cl)c1	-3%
